Hits are enriched below; roughly 3.3% of the tested compounds scored in any of these assays.
PI5P4Ka inh = inhibitors of human PI5P4K alpha. max response, %. 330,000 compounds, 1.2% hits. PI5P4Kalpha enzyme, ADP-Glo luminescence, 60 min; active compounds read low; active = max response of -50% or lower; inconclusive = between -30% and -50%; inactive = -30% or higher; note: value at the top dose of about 77 µM
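ADP-Glo luminescence end-point read after a 60 min room-temperature kinase reaction of PI5P4Kalpha plus substrate, initiated with ATP at 5 microM final. Buffer: 0.038 M HEPES pH 7.4, EGTA, 0.1% CHAPS, 5% DMSO.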
WRN helicase inh = WRN helicase (human) inhibition. Q14191. WRN helicase unwinding, fluorescent forked duplex, kinetic. Potency, µM (highest dose often 114 µM), for the others: at the highest dose activity change, negative = inhibition, most hits filed as inhibitors. 360,000 compounds, 0.46% hits; note: potency is the fitted concentration of half-maximal effect; nearly all actives have a fitted effect of over 55% in size
Target sequence (Q14191 whole entry, looked up): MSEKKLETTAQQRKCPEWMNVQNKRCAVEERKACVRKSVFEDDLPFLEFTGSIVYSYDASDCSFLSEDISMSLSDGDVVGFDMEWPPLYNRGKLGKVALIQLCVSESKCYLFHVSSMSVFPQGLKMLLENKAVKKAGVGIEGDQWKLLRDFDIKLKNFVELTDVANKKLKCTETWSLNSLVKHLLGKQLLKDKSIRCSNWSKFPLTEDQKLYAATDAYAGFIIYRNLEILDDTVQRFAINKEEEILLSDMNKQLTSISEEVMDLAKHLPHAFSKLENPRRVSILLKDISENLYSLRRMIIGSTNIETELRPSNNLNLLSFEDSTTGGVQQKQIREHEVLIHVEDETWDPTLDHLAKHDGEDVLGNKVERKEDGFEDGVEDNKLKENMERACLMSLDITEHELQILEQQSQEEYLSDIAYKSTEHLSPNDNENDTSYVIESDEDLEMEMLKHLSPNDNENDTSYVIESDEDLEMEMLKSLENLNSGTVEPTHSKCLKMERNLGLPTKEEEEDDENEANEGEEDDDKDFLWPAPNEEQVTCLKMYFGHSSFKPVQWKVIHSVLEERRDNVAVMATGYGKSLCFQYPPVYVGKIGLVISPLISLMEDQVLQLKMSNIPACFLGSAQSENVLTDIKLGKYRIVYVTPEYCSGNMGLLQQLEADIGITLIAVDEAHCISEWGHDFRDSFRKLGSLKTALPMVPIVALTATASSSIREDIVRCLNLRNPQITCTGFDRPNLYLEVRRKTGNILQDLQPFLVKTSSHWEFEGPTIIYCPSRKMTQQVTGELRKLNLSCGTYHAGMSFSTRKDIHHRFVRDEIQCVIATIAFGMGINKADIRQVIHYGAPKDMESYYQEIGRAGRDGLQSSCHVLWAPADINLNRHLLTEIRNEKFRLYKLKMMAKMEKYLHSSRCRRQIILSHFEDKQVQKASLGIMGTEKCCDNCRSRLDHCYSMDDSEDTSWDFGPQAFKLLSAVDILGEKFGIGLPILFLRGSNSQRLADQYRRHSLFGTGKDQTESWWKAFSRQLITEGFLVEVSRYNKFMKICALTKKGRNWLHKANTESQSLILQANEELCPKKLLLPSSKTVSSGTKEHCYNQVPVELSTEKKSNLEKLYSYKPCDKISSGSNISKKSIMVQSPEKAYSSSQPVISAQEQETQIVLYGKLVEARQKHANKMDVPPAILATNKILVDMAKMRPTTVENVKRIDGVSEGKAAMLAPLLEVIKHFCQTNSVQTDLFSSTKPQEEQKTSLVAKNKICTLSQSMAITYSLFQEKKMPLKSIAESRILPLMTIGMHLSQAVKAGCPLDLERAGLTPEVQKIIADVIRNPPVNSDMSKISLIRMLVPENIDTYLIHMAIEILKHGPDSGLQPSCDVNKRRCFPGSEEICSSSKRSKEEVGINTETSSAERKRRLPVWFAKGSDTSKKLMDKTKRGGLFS
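Enzyme (20 nM final) and test compound sit together 15 min at room temperature before substrate addition. Substrate is a single-forked duplex oligonucleotide (100 nM) labelled with fluorophore and quencher, with 2 mM ATP; helicase unwinding raises red fluorescence, read kinetically.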
PLK1 PBD inh = blocks phosphopeptide binding to human PLK1 polo-box domain | Potency, µM, for the others: max response, negative = inhibition, hits mostly inhibitors | 360,000 compounds, 2.8% hits | AID 720504 | Plk1 PBD binding of FITC phosphopeptide, fluorescence polarization | P53350; note: potency is the fitted concentration of half-maximal effect; series mostly up to about 57 µM; nearly all actives have a fitted effect of over 65% in size
USP2a block = USP2a (human) protease inhibition; O75604; USP2 core, Ub-CHOP2 coupled fluorogenic reporter, 485/531; Potency, µM (doses to about 38.3 µM), for the others: at the highest dose activity change, negative = inhibition, actives largely listed as inhibitors; 330,000 compounds, 0.01% hits; AID 463254;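 note: potency is the fitted concentration of half-maximal effect; plate controls were DMSO wells for no effect and full inhibition by NEM control for full effect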
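Deubiquitinase activity read as fluorescence (485/531 nm) after Ub-CHOP2 cleavage activates the enterokinase reporter on its substrate; USP2 core 10nM, Ub-CHOP2 and substrate 25nM each, 30min compound preincubation then 60min RT; data normalized to NEM, curves fitted.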
USP1 inh = inhibitors of human USP1/UAF1 deubiquitinase; O94782; recombinant USP1/UAF1, Ub-Rhodamine cleavage fluorescence; Potency, µM (top dose mostly 57.1 µM), without a hit: top-dose activity change, negative = inhibition, usual class: inhibitors; 390,000 compounds, 0.23% hits; note: potency is the fitted concentration of half-maximal effect; nearly all actives have a fitted effect of over 60% in size
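USP1/UAF1 complex (1 nM) preincubated 15 min at room temperature with compound, then Ub-Rho substrate (150 nM final) added. Kinetic fluorescence at 480/540 nm over 6 reads at 60 s intervals; 50 mM HEPES pH 7.8, 0.5 mM EDTA, 0.1 mg/ml BSA, 1 mM TCEP, 0.01% Tween-20.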
* = called active by the depositor; ? = inconclusive; . = no result given; [ ] = dose if it differs, or a comment. Unless noted, calls come from the whole dose curve; as a rule, active = well fitted curve in the direction sought with a large enough effect; inconclusive = small, poorly fitted or top-dose-only effect, or another doubt; inactive = no such curve, though single readings can be large; an effect the other way counts as inactive or inconclusive. Unless noted, % is set by controls: 0 for no effect and ±100 for the full control effect.

SMILES	PI5P4Ka inh	WRN helicase inh	PLK1 PBD inh	USP2a block	USP1 inh
C/C(=N/Nc1ncc(Br)cn1)c1ccc(Br)cc1	-20	8%	4.7µM*	2%	1%
Cc1ccc(C(=O)O/N=C(\N)c2ccccn2)cc1	-55*	1%	-6%	2%	-12%
O=C1NN(c2ccccc2)C(=O)C1=Cc1ccccc1O	-5	2%	27µM*	.	-16%
c1csc(-c2nn3c(Cn4nnc5ccccc54)nnc3s2)c1	.	-5%	-9%	1%	-8%
O=c1c2c(nc3cc(-c4cccc(F)c4)[nH]n13)CCC2	-5	-14%	24µM*	7%	-7%
Cc1ccc(N/N=C(\C#N)C(N)=S)cc1C	-51*	7%	-19%	-1%	-23%
CN(C(=O)CCc1ccccc1F)C1CCCN(Cc2ccccc2F)C1 (centres undefined)	-29	-22%	3.4µM*	0%	-6%
CCOC(=O)c1cc(-c2ccc(C)cc2)n(CCC(=O)Nc2nc3c(C)cccc3s2)c1C	.	.	.	.	-18%
Cc1ccc(C(=O)COC(=O)C(CC(C)C)NC(=O)C2CCC(C)CC2)cc1 (centres undefined)	.	.	.	.	-14%
COc1ccc(C(C)=NNc2ccc([N+](=O)[O-])cc2S(=O)(=O)Nc2ccccc2C(=O)O)c(OC)c1	?	-6%[11.6 µM]	21µM*	-3%	-17%
COc1ccc(-c2nnc3sc(C4CCCCC4)nn23)cc1OC	-2	9%	-10%	-2%	-16%
CCOc1cc(/C=C2/C(=O)NN(c3cccc(Cl)c3)C2=O)ccc1O	?	-16%	?	1%	?
CC(=O)c1ccc(NC(=O)C(Cc2ccccc2)n2cccc2)cc1 (centres undefined)	?	-2%	13µM*	6%	-15%
CCn1ccc2c(OCC(=O)Nc3ccc(C)c(Cl)c3)cccc2c1=O	.	.	.	.	-23%
CC1=NN(c2ccccc2)C(=O)/C1=C/c1ccc(-c2ccc(C)c(C(=O)O)c2)o1	-18	?	4.7µM*	.	?
S=c1[nH]c2ccccc2n1Cc1ccccc1	-24	-11%	8.4µM*	0%	-17%
c1ccc2c(c1)nnn2Cc1nnc2sc(-c3ccncc3)nn12	.	6%	32µM*	2%	-4%
Cc1ccccc1CN1[C@@H](CC2CCCCC2)COCCS1(=O)=O	3	-6%	27µM*	-6%	5%
O=C(CC(=O)NCc1ccc(Cl)cc1)NCc1ccc(Cl)cc1	2	-7%	3%	0%	-4%
CSc1nsc2nc(=O)c(/C=C3\C(C)=Nc4ccc(C)cc43)c(N)n12	-68*	?	?	-3%	22%
COc1ccc(NC(=O)Nc2sc3nc4n(c(=O)c3c2C)CCC(C)CC4)cc1OC (centres undefined)	.	.	.	.	-19%
COc1cc2ccccc2cc1C(=O)NC(=S)Nc1ccc(C(=O)O)cc1	-5	-13%[11.6 µM]	30µM*	-1%	-15%
CC(C)c1ccc(C2(O)C(=O)Nc3cc(Br)ccc32)c(O)c1 (centres undefined)	-8	-17%	27µM*	1%	-11%
CNS(=O)(=O)c1ccc2nc(NC(=O)c3ccc(N4C(=O)CCC4=O)cc3)sc2c1	?	10%	7.5µM*	1%	-10%
Cc1cc(Cl)ccc1OCCSc1nnc(-c2cccs2)o1	.	.	.	.	-16%
SMILES	PI5P4Ka inh	WRN helicase inh	PLK1 PBD inh	USP2a block	USP1 inh
CC[C@H](C)/C=C(C)/C=C/C1=CC2=CC(=O)[C@]3(C)OC(=O)[C@@H](C(C)=O)[C@@H]3C2=CO1	-60*	-24%	-26%	19%	-14%
CC(=O)c1cccc(OCC(=O)N(C)CC(=O)Nc2ccc(F)cc2)c1	-1	6%	30µM*	10%	-17%
Cc1cc2oc(C(=O)N(Cc3ccccc3)C3CCS(=O)(=O)C3)cc(=O)c2cc1C (centres undefined)	.	.	.	.	-10%
CN1CC=C2C(C#N)=C(N)C(C#N)(C#N)[C@H](c3cccs3)[C@H]2C1	-18	?	21µM*	14%	?
COc1ccc(N(CC(=O)N2CCOCC2)S(C)(=O)=O)c(OC)c1	1	-9%	21µM*	1%	-1%
C/C=C/Cn1c(SCc2ccc(C)cc2)nc2c1c(=O)[nH]c(=O)n2C	-7	-32%	21µM*	1%	-14%
O=C(O)c1cc2cccc(S(=O)(=O)N3CCOCC3)c2cc1O	-73*	4%	-2%	0%	-21%
Cc1ccc(-c2csc(NC(=O)CCCc3cccs3)n2)cc1	-3	-6%	17µM*	3%	-21%
Cc1ccc(/C=C/C(=O)O)cc1S(=O)(=O)N1CCc2ccccc21	-76*	-5%[57.1 µM]	-7%	-2%	-19%
O=C(NCc1ccc(Cl)cc1)c1csc(-c2cccnc2)n1	3	-5%	30µM*	0%	-5%
O=C(O)c1ncsc1-c1ccccc1	-5	5%	24µM*	6%	-4%
O=C(NCc1ccccn1)c1nn(-c2ccccc2Cl)nc1CO	.	.	.	.	-3%
CCN1/C(=C/c2ccc3cc(C)ccc3[n+]2CC)Sc2ccccc21	-6	?	11%	-2%	-23%
Cn1c(CSc2nc3ccccc3s2)n[nH]c1=S	-10	5%	30µM*	2%	-19%
COc1ccc(Oc2ccc3c(C(F)(F)F)cc(C(F)(F)F)nc3n2)cc1	.	-3%	-7%	1%	-11%
COc1ccc(CN(C)c2ccc(-c3nc(C)no3)cc2[N+](=O)[O-])cc1	.	.	.	.	-18%
Cc1ccc(NC(=O)CN2C(=O)S/C(=C\c3ccc(-c4cccc(C(=O)O)c4C)o3)C2=O)cc1	.	.	.	3%	.
CCc1ccc2occ(CC(=O)Nc3nnc(C)s3)c2c1	.	.	.	.	-2%
CCNC(=O)C(=O)c1c(-c2ccccc2)[nH]c2ccccc12	-1	3%	2%	3%	-20%
COc1ccc(Br)cc1C(=O)Nc1ccccc1N1CCN(C(=O)c2ccccc2)CC1	0	-6%	24µM*	-9%	-22%
CCN(CC)C(=O)Cn1c(=O)n(-c2ccc(OC)cc2OC)c(=O)c2c(C)c(C(=O)N(CC)CC)sc21	.	.	.	.	-17%
COCC(C)n1c(SCC(=O)N2CCc3ccccc3C2)nc2ccccc2c1=O (centres undefined)	-10	11%	-13%	-8%	-7%
CCC1S/C(=N/N=C/c2cccs2)NC1=O (centres undefined)	-1	0%	-11%	2%	-2%
CCc1cccc(NC(=O)CN(C)S(=O)(=O)c2ccc3c(c2)CCCN3C(C)=O)c1	.	.	.	.	-22%
COc1cccc(NC(=S)Nc2ccc(O)cc2)c1	?	-2%	21µM*	4%	?
SMILES	PI5P4Ka inh	WRN helicase inh	PLK1 PBD inh	USP2a block	USP1 inh
O=c1/c(=C\c2cccnc2)sc2nc3ccccc3n12	-1	-2%	-4%	2%	-9%
Cc1ccccc1CCNC(=O)c1ccc2c(c1)nc1n2CCCCC1	.	.	.	.	-6%
CCc1nc(SCC(=O)Nc2ccc(N(C)C)cc2)n[nH]1	-6	-12%	2%	1%	-13%
Cc1nc(N2CCC(C)CC2)c2c(C)c(C(=O)Nc3ccc4c(c3)OCCO4)sc2n1	10	-5%	3%	-1%	?
O=C(NC1(O)C(=O)c2ccccc2C1=O)c1ccc(C(F)(F)F)cc1	5	?	-16%	13%	16µM*
CCCNC(=O)c1ccccc1NC(=O)c1nsc2ccccc12	.	.	.	.	-17%

Screening data (PubChem BioAssay)
